Experimental data: PubChem BioAssay (NCATS)
“And” between values parts separate entries of the source, which are not always exact repeats. Identical values can stand only once. Records with an inconclusive call do not appear. Values without a mark were called inactive. The source made the active and inactive calls. Calls follow the shape of the dose curve; as a rule, active = well fitted inhibition curve with a large enough effect; inconclusive = small, poorly fitted or top-dose-only effect; inactive = flat fitted curve, though single readings scatter.

System: astro (control astrocytes)
Experiment: Drug repurposing screens with cells derived from glioblastoma tumor samples (AID 1345199); also: nearly all actives have a fitted effect of over 40% in size
Conditions: viability, ATP luminescence, 48 h; series mostly up to 45.9 µM; activity, negative = cell killing: at the top concentration
Description: CD133+ cells were isolated from GBM patient biopsies and cultured as neurospheres. Neurospheres from four patients were used to screen the NCATS pharmaceutical collection (NPC) library of approved drugs and bioactive compounds. […] The neurospheres were incubated with drugs for 48 hours in 1536-well format, then assayed with an ATP content cell viability assay. […] These hits were cherry picked to confirm activity in the four original GBM lines screened plus three other slower growing GMB lines (unable to yield enough cells for a full primary screen). Variable activities of the confirmed primary hits in the different GBM patient lines were observed. The patient line 206 responded to the greatest number of compounds and line 923 responded to the least amount of active compounds.
% is scaled to controls: 0 for no effect and ±100 for the full control effect; potency is read from the fitted curve at half-maximal effect.

SMILES | activity, negative = cell killing | Potency
C[C@]12C=CC(=O)C=C1CC[C@@H]1[C@@H]2[C@@H](O)C[C@@]2(C)[C@H]1CC[C@]2(O)C(=O)COC(=O)CCC(=O)O | -15.1% | –
COC(=O)[C@H]1[C@H]2C[C@@H]3c4[nH]c5ccccc5c4CCN3C[C@H]2C[C@@H](OC(=O)c2cc(OC)c(OC)c(OC)c2)[C@@H]1OC | -27.9% | –
O=C(O)C[C@H](O)C[C@H](O)/C=C/c1c(C2CC2)nc2ccccc2c1-c1ccc(F)cc1 | – | 0.398 µM (active)
C#C[C@]1(O)CC[C@H]2[C@@H]3CCC4=C/C(=N/O)CC[C@@H]4[C@H]3CC[C@@]21CC | – | 20 µM (active)
CO[C@H]1C[C@@H]2CC[C@@H](C)[C@@](O)(O2)C(=O)C(=O)N2CCCC[C@H]2C(=O)O[C@H]([C@H](C)C[C@@H]2CC[C@@H](OCCO)[C@H](OC)C2)CC(=O)[C@H](C)/C=C(\C)[C@@H](O)[C@@H](OC)C(=O)[C@H](C)C[C@H](C)/C=C/C=C/C=C/1C | – | 25.1 µM (active)
CCCCC(=O)O[C@]1(C(=O)CO)[C@H](C)C[C@H]2[C@@H]3CCC4=CC(=O)C=C[C@]4(C)[C@@]3(F)[C@@H](O)C[C@@]21C | -15.4% | –
CC(O)CO (stereo not given) | -11.2% | –
O=C1CSC2(CCN(CCCN3c4ccccc4Sc4ccc(Cl)cc43)CC2)N1 | – | 25.1 µM (active)
CC(=O)O[C@]1(C(C)=O)CC[C@H]2[C@@H]3CCC4=CC(=O)CC[C@]4(C)[C@@]3(F)[C@@H](O)C[C@@]21C | -21.2% | –
COc1ccc(C[C@H](N)C(=O)N[C@H]2[C@@H](O)[C@H](n3cnc4c(N(C)C)ncnc43)O[C@@H]2CO)cc1 | – | 3.16 µM (active)
COC(=O)CCC(=O)CN | -13.5% | –
CCOC(=O)C1=C(C)NC(C)=C(C(=O)OCC)C1c1ccccc1C=CC(=O)OC(C)(C)C | – | 20 µM (active)
CCCC(=O)O[C@]1(C(=O)COC(C)=O)CC[C@H]2[C@@H]3C[C@H](F)C4=CC(=O)C=C[C@]4(C)[C@@]3(F)[C@@H](O)C[C@@]21C | -17.1% | –
C=CCSSSCC=C | -22.8% | –
C#CCOc1ccc2c(C)cc(=O)oc2c1 | -11.8% | –
C[C@H]1C[C@H]2[C@@H]3CCC4=CC(=O)C=C[C@]4(C)[C@@]3(F)[C@@H](O)C[C@]2(C)[C@@]1(O)C(=O)CO | -14% | –
OC[C@H]1O[C@@H](n2cnc3c2NC=NC[C@H]3O)C[C@@H]1O | -2.45% | –
CCC(=O)NCCC1CCc2ccc3c(c21)CCO3 (stereo not given) | -29.8% | –
O=C(O)CN(CCN(CC(=O)O)CC(=O)O)CC(=O)O | -5.83% | –
CC(C(=O)O)c1ccc(N2Cc3ccccc3C2=O)cc1 (stereo not given) | – | 10 µM (active)

SMILES | activity, negative = cell killing | Potency
Cc1cc(C(=O)NNCc2ccccc2)no1 | -7.86% [at 21.2 µM] | –
CCN(CC)Cc1cc(Nc2ccnc3cc(Cl)ccc23)ccc1O | -19.3% [at 21.2 µM] | –
Cc1ccccc1OCC(O)CNCCOc1ccc(C(N)=O)cc1 (stereo not given) | -23.8% | –
CC(NNC(=O)c1ccccc1)c1ccccc1 (stereo not given) | -9.8% | –
Cc1cc(CC(C)CC(C)(C)C)n(O)c(=O)c1 (stereo not given) (tested in a mixture with another compound) | – | 20 µM (active)
CC(Oc1ccccc1)C(=O)N[C@@H]1C(=O)N2[C@@H]1SC(C)(C)[C@@H]2C(=O)O (stereo not given in full) | -8.67% [at 21.2 µM] | –
CCOc1ccc2c(c1)C(C)=CC(C)(C)N2 | -12.6% | –
CC[N+](CC)(CC)CCC(O)(c1ccccc1)C1CCCCC1 (stereo not given) | -13.6% [at 21.2 µM] | –
CCCCC(=O)N(Cc1ccc(-c2ccccc2-c2nn[nH]n2)cc1)[C@@H](C(=O)O)C(C)C | -15.8% | –
CC(C)(C)C(=O)OCOC(=O)[C@@H]1N2C(=O)[C@@H](N=CN3CCCCCC3)[C@H]2SC1(C)C | -2.81% [at 21.2 µM] | –
O=S(=O)(O)c1cc(O)c2c(N=Nc3ccc(Nc4ccccc4)c4c(S(=O)(=O)O)cccc34)cc(S(=O)(=O)O)cc2c1 | – | 14.1 µM (active)
CO[C@H]1C[C@H](O[C@H]2[C@H](C)[C@@H](O[C@@H]3O[C@H](C)C[C@H](N(C)C)[C@H]3OC(C)=O)[C@@H](C)C[C@]3(CO3)C(=O)[C@H](C)[C@@H](OC(C)=O)[C@@H](C)[C@@H](C)OC(=O)[C@@H]2C)O[C@@H](C)[C@@H]1OC(C)=O | -5.03% [at 21.2 µM] | –
C[C@H](CCC(=O)O)[C@H]1CC[C@H]2[C@@H]3[C@H](O)C[C@@H]4C[C@H](O)CC[C@]4(C)[C@H]3CC[C@]12C | -1.02% [at 21.2 µM] | –
COc1cc2c(cc1O)CCN[C@]21CS[C@@H]2c3c(OC(C)=O)c(C)c4c(c3[C@H](COC1=O)N1[C@@H]2[C@H]2c3c(cc(C)c(OC)c3O)C[C@@H]([C@@H]1O)N2C)OCO4 | – | 8.91 µM (active) and 14.1 µM (active)
O=C(Nc1ccc(Br)cc1)c1cc(Br)c(Br)s1 | – | 11.2 µM (active)
CO/N=C(\C(=O)N[C@@H]1C(=O)N2C(C(=O)O)=C(CSc3cnns3)CS[C@H]12)c1csc(N)n1 | -8.54% | –
CCCCCCCC/C=C\CCCCCCCC(=O)O | -21.7% | –
CCOC(=O)O[C@]1(C(=O)COC(=O)CC)CC[C@H]2[C@@H]3CCC4=CC(=O)C=C[C@]4(C)[C@H]3[C@@H](O)C[C@@]21C | -7.16% [at 21.2 µM] | –
CC1=C(/C=C/C(C)=C/C=C/C(C)=C/C=C/C=C(C)/C=C/C=C(C)/C=C/C2=C(C)C(=O)CCC2(C)C)C(C)(C)CCC1=O | -29.6% | –
CN1Cc2c(N)cccc2C(c2ccccc2)C1 (stereo not given) | -22.7% | –
